Target: TAF3
Test: pooled miR-30 sensor sort-seq; sequence = guide strand
Details: shRNA
Note: reference of the scale not given here.

| Sequence | sensor-assay potency score (higher = more potent) |
| --- | --- |
| TTGATTTTAAACTTGTAGGGAT | 0.554 |
| TTGTCCTTCTTCTTGTTCGCAC | 0.171 |
| TTTGGGAGTAGTACACTCCGGG | 0.0818 |

Target: TAF4
Test: as above
Details: shRNA

| Sequence | sensor-assay potency score (higher = more potent) |
| --- | --- |
| TAACTGTTCTGGATCTTCTTGT | 0.732 |
| TATTTTTCTGTGCAGCAGCTGC | -0.881 |
| TTAACTGTTCTGGATCTTCTTG | -0.704 |
| TTTGTCGCGTGAACTGTCTGGG | 0.638 |
| TTAATGTCATCATCGTCCCGAA | -0.403 |
| TTAAGTTCTCGGTATAACCTGC | 0.0759 |
| TATTCTTGCACTTTCTTCTGAC | 0.569 |
| TTACCTATTTCTAATATTCTTC | -0.515 |
| TACATCTGGATGTAATTCCGTT | -0.473 |
| ATTAATGTCATCATCGTCCCGA | 0.127 |
| TACATAACTTACTACATCTGGA | -0.0503 |
| TAGACATACACCTACATAGTAA | -0.674 |

Target: TAF5
Test: as above
Details: shRNA

| Sequence | sensor-assay potency score (higher = more potent) |
| --- | --- |
| TAAGTGAACAGACTGTATCAGT | -0.556 |
| TTGATTGTAGACTAGCTCCAAG | -0.676 |
| TATCTTATCCAACTTATCTGAA | -0.846 |
| TAATCGAACTGTATTATCCATT | -0.885 |
| TTATCTTATCCAACTTATCTGA | -0.244 |
| TAATACTCGTAGGTCATCCTGG | 0.422 |
| TATCTGAATCTTTCAACTCAGG | -1.06 |
| TAAGACTAGATAATACTCGTAG | 0.809 |
| TATCTGTTGCTTACTACGCGGC | -0.346 |
| TAGTATTCTTCATACATTGTGG | -0.781 |
| TTGTTTGACACTACGAAGCTTT | 0.143 |
| TTGAATCTGCAAAACCTCCAGC | 0.0484 |

Target: TARBP2
Test: as above
Details: shRNA

| Sequence | sensor-assay potency score (higher = more potent) |
| --- | --- |
| TTTCTGCACCACCAGCTCCTGC | -1.56 |
| TGCTGCAGCAGTAAAAACCGGA | -0.386 |
| TGAATTTCGTAGAGAATCCCAG | -0.515 |
| TATTCTGGTCCCATACTCCTGC | 0.18 |
| TCGTACACAGGCGTCTTCCCTA | -0.68 |
| TTCTCTCCTACTGAATTTCGTA | -0.854 |
| TTTGAGAAGGTCGTACACAGGC | -0.0476 |
| TTTCGAAGACCATCCAGGCGGG | -0.916 |
| TTGCAGAGCCATGACACACAGT | -0.909 |
| TTTCGTAGAGAATCCCAGGTGC | 0.652 |
| TCCTGCAGAAGGCTGATCGGGG | -1.33 |
| TAGGACTACAGATGGAACTGGG | 0.0896 |

From the OligoGym collection
